Source: PubChem (several laboratories)
TMEM16A inh: inhibitors of mouse TMEM16A calcium-activated chloride channel. HEK293 TMEM16A/YFP iodide influx fluorescence, ionomycin. normalized B-score (activity score, 25-100; higher = stronger inhibition) at 10 µM. actives 1.2% (n = 310,000);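 active means ratio plate-corrected score three or more library SD toward inhibition, starting fluorescence score within five deviations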;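 further: score derived from kinetic fluorescence span divided by baseline fluorescence per well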
GRIN3A LBD mod: modulates the human NR3A ligand-binding domain. NR3A LBD differential scanning fluorimetry, Tm shift; 0% = protein alone, 100% = glycine-bound protein. Tm shift relative to glycine control, % at 25 µM. actives 2.5% (n = 340,000). AID 1259313;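 active means melting temperature shift of at least 10% of the positive control shift, at one fixed dose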
TMEM16A act: activates or potentiates the mouse TMEM16A chloride channel. actives 0.3% (n = 340,000). Q8BHY3. HEK293 TMEM16A/YFP-H148Q/I152L, iodide quench fluorescence; hits give low values. B-score at 10 µM;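 active means fluorescence-ratio B-score plate-corrected deviation score at least 3 library SD below zero, with starting fluorescence score within 5 deviations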;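 further: channel opened by trigger with iodide after compound preincubation; score built on the fluorescence ratio of max minus min over baseline; more negative score means more quench and so TMEM16A activation or potentiation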
CRFBP-R2 agonist: CRF-BP/CRF-R2 complex agonism. AID 588473. actives 0.46% (n = 350,000). activation, % at 13.2 µM. HEK293 CRF-R2/CRF-BP, calcium dye fluorescence (FLIPR); percent of saturating CRF peptide response;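 active means activation of at least 50%, plus an integration ratio under a set limit after plate pattern correction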;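 further: plate controls were neutral control wells without compound for no effect and CRF at EC100 for full effect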
MPTP inh: inhibitors of mitochondrial permeability transition pore | isolated mouse mitochondria, Ca2+ swelling absorbance, 30 min | inhibition, % at 10 µM | actives 1.4% (n = 360,000) | AID 602449;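 active means inhibition of 50% or more, scaled per plate between neutral and stimulator controls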;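 further: 0% = DMSO wells given calcium and 100% = 1 mM EGTA wells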
CRFR2-BP antag: antagonists of CRF-binding protein/CRF-R2 receptor complex; HEK293 CRF-R2/CRF-BP, CRF-induced calcium fluorescence; inhibition, % at 11.8 µM; actives 0.59% (n = 350,000);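 active means inhibition of the ligand-induced calcium signal above about 50% at the single tested concentration, limit read from the data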
MPTP counter: membrane potential counter-screen of mitochondrial pore inhibitors; inhibition, % at 10 µM; actives 78% (n = 5,000); shares compounds with MPTP inh; isolated mitochondria, Rhodamine 123 fluorescence; in the data active means inhibition above about 22%;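 further: 0% = DMSO vehicle and 100% = positive control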
The depositor's hits bear a star. Only some compounds are listed: those with a hit (about 5.1% of all), similar ones and a draw of the others.

Results for C=CCSc1nsc(NC(=O)Nc2ccc(F)cc2)n1 ?
TMEM16A inh: 100*; GRIN3A LBD mod: 27.6*; TMEM16A act: inactive; CRFBP-R2 agonist: 40.7; MPTP inh: 98.3*; CRFR2-BP antag: 36.3; MPTP counter: 78.4*

How did N#Cc1cccc(NC(=O)COC(=O)c2cc(S(=O)(=O)Nc3ccccc3Cl)ccc2O)c1 do in these assays?
GRIN3A LBD mod: 18.5*; TMEM16A act: inactive; CRFBP-R2 agonist: 47.4; MPTP inh: 57.9*; CRFR2-BP antag: 31.7; MPTP counter: 85.9*

What do the screens show for `CCOC(=O)c1sc(NC(=O)Nc2ccccc2)cc1C`?
TMEM16A inh: inactive; GRIN3A LBD mod: 42.8*; TMEM16A act: inactive; CRFBP-R2 agonist: 32.2; MPTP inh: 94.0*; CRFR2-BP antag: -7.3; MPTP counter: 69.5*

How did CN(C)CCCOc1nn(Cc2ccccc2)c2ccccc12 do in these assays?
TMEM16A inh: inactive; GRIN3A LBD mod: -0.8; TMEM16A act: inactive; CRFBP-R2 agonist: 0.7; MPTP inh: 75.4*; CRFR2-BP antag: -12.0; MPTP counter: -3.8

How did Cc1ccc(NC(=S)NC(NC(=O)C(C)(C)C)C(Cl)(Cl)Cl)c(C)c1 (stereo unspecified) do in these assays?
TMEM16A inh: inactive; GRIN3A LBD mod: -3.5; TMEM16A act: inactive; CRFBP-R2 agonist: -1.8; MPTP inh: 57.3*; CRFR2-BP antag: 34.0; MPTP counter: 64.1*

How did Cc1sc2ccccc2c1CNC[C@H]1O[C@@H](n2cnc(C(N)=O)n2)[C@H](O)[C@@H]1O do in these assays?
GRIN3A LBD mod: 0.3; CRFBP-R2 agonist: -1.1; MPTP inh: -0.8; CRFR2-BP antag: 0.0

Results for O=C(Nc1cc(Sc2nc3ccccc3s2)cc([N+](=O)[O-])c1)c1ccccc1 ?
TMEM16A inh: inactive; GRIN3A LBD mod: 9.2; TMEM16A act: inactive; CRFBP-R2 agonist: 0.8; MPTP inh: 89.9*; CRFR2-BP antag: -27.7; MPTP counter: 72.8*

What do the screens show for `COc1cc(C(=O)C(=O)c2ccc(OC)c(OC)c2)ccc1O`?
GRIN3A LBD mod: 0.6; TMEM16A act: inactive; CRFBP-R2 agonist: -1.4; MPTP inh: -1.2; CRFR2-BP antag: 9.7

What do the screens show for `CN1CCN(C2=Cc3ccccc3Sc3cc(F)c(F)cc32)CC1`?
TMEM16A inh: inactive; GRIN3A LBD mod: 0.0; TMEM16A act: inactive; CRFBP-R2 agonist: 7.4; MPTP inh: 92.7*; CRFR2-BP antag: -23.9; MPTP counter: -12.2

How did Cc1ccc(Cn2c(SCCN3CCCCC3)nc3c2c(=O)[nH]c(=O)n3C)cc1 do in these assays?
TMEM16A inh: inactive; GRIN3A LBD mod: -0.3; TMEM16A act: inactive; CRFBP-R2 agonist: -1.7; MPTP inh: -1.2; CRFR2-BP antag: -3.0

What do the screens show for `CCOc1ccc(NC(=S)Nc2ccc3nsnc3c2)cc1`?
TMEM16A inh: inactive; GRIN3A LBD mod: 22.2*; TMEM16A act: inactive; CRFBP-R2 agonist: 1.8; MPTP inh: 85.5*; CRFR2-BP antag: -23.6; MPTP counter: 77.1*

What do the screens show for `CC1CCC(NC(=O)CSc2nncn2C)CC1` (stereo unspecified)?
GRIN3A LBD mod: -1.9; TMEM16A act: inactive; CRFBP-R2 agonist: -0.5; MPTP inh: -0.2; CRFR2-BP antag: -8.4

How did Cc1c(CCO)c(=O)n2c([nH]c3ccccc32)c1C#N do in these assays?
TMEM16A inh: inactive; GRIN3A LBD mod: 0.0; TMEM16A act: inactive; CRFBP-R2 agonist: -0.7; MPTP inh: -0.7; CRFR2-BP antag: 3.6

Results for CN(C)/C=C1/Sc2ccccc2C1=O ?
TMEM16A inh: inactive; GRIN3A LBD mod: 0.7; CRFBP-R2 agonist: 0.6; MPTP inh: -1.1; CRFR2-BP antag: -5.2

What do the screens show for `CC1CC(C)CN(C(=O)Cn2nnc(-c3ccc(Br)cc3)n2)C1` (stereo unspecified)?
TMEM16A inh: inactive; GRIN3A LBD mod: -0.4; TMEM16A act: inactive; CRFBP-R2 agonist: -0.3; MPTP inh: 0.7; CRFR2-BP antag: -21.5

Results for CC(C)N(CCNC(=O)c1ccc(CS(=O)(=O)c2c(Cl)cccc2Cl)o1)Cc1ccccc1 ?
TMEM16A inh: inactive; GRIN3A LBD mod: -1.1; TMEM16A act: inactive; CRFBP-R2 agonist: 0.3; MPTP inh: -1.1; CRFR2-BP antag: 3.8
